Measurements from PubChem BioAssay (EPA / NIEHS).
Activity calls are given as the source filed them. Rule for the calls: active = hit-call score of the fitted dose curve at least 0.9, where 1 is the maximum; inactive = score below 0.9.

Key:
[1] = ATG_CRE_CIS: Attagene CIS-FACTORIAL HepG2 Assay for human cAMP Responsive Element (CRE) binding protein 3 (AID 2282926); conditions: HepG2 CRE cis-reporter, Attagene multiplexed mRNA; actives raise or lower the signal
How it was run: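 Endogenous transcription factor activity read via CRE-regulated reporter transcripts in transfected HepG2 cells. After 24 h exposure, RNA was reverse-transcribed, amplified, fluorescently labelled and sized by capillary electrophoresis; gain or loss fitted against DMSO.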

[2] = molecular target: CCAAT/enhancer-binding protein beta (Homo sapiens) (UniProt P17676); assay: ATG_C_EBP_CIS: Attagene CIS-FACTORIAL HepG2 Assay for human CCAAT/Enhancer Binding Protein (C/EBP) beta (AID 2282927); conditions: HepG2 Attagene cis-factorial transcription factor reporter; actives raise or lower the signal
How it was run: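 HepG2, transient MRTU transfection, 24 h treatment. RT-PCR plus CE fluorescence; DMSO negative control, bidirectional fit.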

[3] = ATG_CMV_CIS: Attagene CIS-FACTORIAL HepG2 Assay for human CMV (Internal Marker) (AID 2282928); conditions: HepG2 CMV promoter reporter, transcription factor profiling; actives raise or lower the signal;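 note: endpoint acts as a background internal control marker rather than a target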
How it was run: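 Reporter transcripts from transfected HepG2 cells are isolated after 24 h of chemical dosing, reverse-transcribed and amplified. Fragments labeled with 6-FAM are cut with HpaI and quantified by capillary electrophoresis; DMSO defines baseline.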

[4] = ATG_DR4_LXR_CIS: Attagene CIS-FACTORIAL HepG2 Assay for human Liver X Receptor (LXR), DR4 submotif (AID 2282929); conditions: HepG2 Attagene DR4 cis-reporter, mRNA transcription; actives raise or lower the signal
How it was run: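 Transiently transfected HepG2 liver cells; cis-regulated reporters; 24 h dosing. RT-PCR plus CE read-out of reporter mRNA. DMSO baseline, bidirectional curve fitting.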

[5] = molecular target: Aryl hydrocarbon receptor (Homo sapiens) (UniProt P35869); assay: ATG_Ahr_CIS: Attagene CIS-FACTORIAL HepG2 Assay for human Aryl Hydrocarbon Receptor (Ahr) (AID 2282930); conditions: HepG2 AhR cis-factorial reporter transcription; actives raise or lower the signal
How it was run: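 Endogenous factor activity is tracked through cis-promoter reporter units transfected into HepG2 cells. Transcript levels at 24 h are read by fluorescent RT-PCR and capillary electrophoresis, with activity in either direction scored relative to DMSO.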

[6] = ATG_AP_1_CIS: Attagene CIS-FACTORIAL HepG2 Assay for human Activator Protein 1 (AP-1) (AID 2282931); conditions: HepG2 Attagene cis-factorial AP-1 reporter mRNA; actives raise or lower the signal
How it was run: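 We transfected HepG2 cells transiently with a set of cis-regulated reporter transcription units, dosed them for 24 h, and quantified reporter mRNA via RT-PCR and capillary electrophoresis, scoring gain or loss of signal relative to DMSO.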

[7] = ATG_AP_2_CIS: Attagene CIS-FACTORIAL HepG2 Assay for human Activator Protein 2 (AP-2) (AID 2282932); conditions: HepG2 AP-2 cis-reporter, Attagene transcription factor profiling; actives raise or lower the signal
How it was run: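 Read-out: fluorescent reporter mRNA via RT-PCR and capillary electrophoresis, 24 h post-dose in transiently transfected HepG2. Endogenous factors drive cis-promoter reporters; gain or loss of signal fitted bidirectionally against DMSO.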

[8] = ATG_BRE_CIS: Attagene CIS-FACTORIAL HepG2 Assay for human Bone Morphogenetic Protein (BMP) Response Element (BRE) (AID 2282933); conditions: HepG2 BMP response element reporter, Attagene transcription factor profiling; actives raise or lower the signal
How it was run: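 Transient MRTU transfection of human HepG2 liver cells; 24 h compound treatment; total RNA isolated, reverse-transcribed, PCR-amplified, 6-FAM labelled, HpaI-cut, capillary electrophoresis. DMSO = negative control/baseline, bidirectional fit.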

[9] = molecular target: Retinoic acid receptor alpha (Homo sapiens) (UniProt P10276); assay: ATG_DR5_RAR_CIS: Attagene CIS-FACTORIAL HepG2 Assay for human Retinoic Acid Receptor Alpha (RARE), DR5 submotif (AID 2282934); conditions: HepG2 Attagene cis-factorial RARE DR5 reporter, mRNA; actives raise or lower the signal
How it was run: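 After 24 h of chemical exposure, transiently transfected HepG2 cells were lysed for total RNA; the DR5-regulated reporter transcript was quantified via RT-PCR and capillary electrophoresis, with activity fitted bidirectionally against DMSO.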

[10] = molecular target: Transcription factor E2F1 (Homo sapiens) (UniProt Q01094); assay: ATG_E2F_CIS: Attagene CIS-FACTORIAL HepG2 Assay for human E2F Transcription Factor 1 (AID 2282935); conditions: HepG2 Attagene cis-reporter, E2F reporter RNA transcripts; actives raise or lower the signal
How it was run: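 Transient MRTU transfection of HepG2; 24 h compound exposure; RNA → oligo(dT) RT → PCR → FAM label → HpaI cut → CE fluorescence. Gain/loss of signal fit against DMSO.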

[11] = ATG_E_Box_CIS: Attagene CIS-FACTORIAL HepG2 Assay for human Enhancer Box (E-box) (AID 2282936); conditions: HepG2 E-box cis-reporter transcription, actives raise or lower the signal
How it was run: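 Transiently transfected HepG2, endogenous TF-driven reporters, 24 h dosing. Readout: RT-PCR plus capillary electrophoresis of fluorescent reporter fragments. Gain or loss of signal fitted bidirectionally against DMSO baseline.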

[12] = ATG_M_61_CIS: Attagene CIS-FACTORIAL HepG2 Assay for M61 Transcription Factor (Internal Marker) (AID 2282937); conditions: HepG2 Attagene CIS-FACTORIAL M61 internal marker reporter; actives raise or lower the signal
How it was run: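 Multiplexed reporter mRNA assay, HepG2 human hepatoma cells, 24 h treatment. Signal: FAM-labelled, HpaI-digested RT-PCR fragments by CE. Fit: bidirectional, baseline DMSO.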

[13] = ATG_EGR_CIS: Attagene CIS-FACTORIAL HepG2 Assay for human Early Growth Response 1 (EGR1) (AID 2282938); conditions: HepG2 Attagene CIS-FACTORIAL EGR reporter mRNA; actives raise or lower the signal
How it was run: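 Multiplexed cis-reporter system in human hepatoma HepG2 cells, transiently transfected. Cells are dosed for 24 h; reporter transcripts are amplified, fluorescently tagged and sized by capillary electrophoresis, with DMSO as negative control.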

[14] = ATG_M_19_CIS: Attagene CIS-FACTORIAL HepG2 Assay for M19 Transcription Factor (Internal Marker) (AID 2282939); conditions: HepG2 Attagene CIS-FACTORIAL M19 internal marker reporter; actives raise or lower the signal
How it was run: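 Transfect HepG2 with MRTU reporter library → dose chemical, 24 h → isolate total RNA, reverse-transcribe with oligo(dT) → PCR, 6-FAM label, HpaI cut (2 h, 37 C) → capillary electrophoresis. Bidirectional fit vs DMSO.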

[15] = ATG_Ets_CIS: Attagene CIS-FACTORIAL HepG2 Assay for human Erythroblast Transformation Specific (ETS) (AID 2282941); conditions: HepG2 ETS cis-reporter transcription, actives raise or lower the signal
How it was run: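 Bidirectional fit versus DMSO of reporter mRNA signal, detected by RT-PCR and capillary electrophoresis in HepG2 cells transiently transfected with cis-element reporters and dosed 24 h.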

[16] = molecular target: Hepatocyte nuclear factor 3-beta (Homo sapiens) (UniProt Q9Y261); assay: ATG_FoxA2_CIS: Attagene CIS-FACTORIAL HepG2 Assay for human Forkhead box A2 (FOXA2) (AID 2282942); conditions: HepG2 cis-reporter transcription factor activity, 24 h; actives raise or lower the signal
How it was run: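 Multiplexed cis-element reporter assay in transiently transfected HepG2. Twenty-four hours post-dosing, RNA was reverse-transcribed, amplified, FAM-labelled, HpaI-digested and separated by CE. Activity gain or loss relative to DMSO.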

[17] = ATG_FoxO_CIS: Attagene CIS-FACTORIAL HepG2 Assay for human Forkhead box O (FoxO) (AID 2282943); conditions: HepG2 Attagene cis-reporter, FoxO element, mRNA; actives raise or lower the signal
How it was run: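 Transfected HepG2 reporter cells exposed to test chemical for 24 h; reporter RNA measured by reverse transcription, PCR and fluorescent capillary electrophoresis; curves fitted for increases and decreases against DMSO.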

[18] = ATG_GATA_CIS: Attagene CIS-FACTORIAL HepG2 Assay for human GATA Binding Protein (AID 2282944); conditions: HepG2 GATA cis-element reporter, Attagene multiplex mRNA; actives raise or lower the signal
How it was run: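 Transient MRTU transfection, HepG2, 24 h compound exposure. Total RNA → oligo(dT) RT → PCR → 6-FAM primer extension → HpaI cut → CE. Bidirectional fit vs DMSO.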

[19] = ATG_GLI_CIS: Attagene CIS-FACTORIAL HepG2 Assay for human Zinc Finger Protein GLI1 (AID 2282945); conditions: HepG2, Attagene cis-factorial reporter mRNA, GLI element; actives raise or lower the signal
How it was run: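 Transiently transfected HepG2 cells report endogenous transcription factor activity via cis-element-driven reporter units. After 24 h compound exposure, reporter mRNA was measured by RT-PCR with capillary electrophoresis; bidirectional fitting against DMSO baseline.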

[20] = ATG_ERE_CIS: Attagene CIS-FACTORIAL HepG2 Assay for Estrogen Response Element (ERE) (AID 2282940); conditions: HepG2 ERE cis-reporter, Attagene RNA transcript; actives raise or lower the signal
How it was run: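 Transient MRTU transfection of human HepG2; cis-element promoters; 24 h dosing; total RNA → RT (oligo dT) → PCR → 6-FAM primer extension → HpaI digest → CE fluorescence. Bidirectional fit, DMSO baseline.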

Measured: outcome

Sequence of Transcription factor E2F1 (Homo sapiens) (Q01094 whole entry, looked up): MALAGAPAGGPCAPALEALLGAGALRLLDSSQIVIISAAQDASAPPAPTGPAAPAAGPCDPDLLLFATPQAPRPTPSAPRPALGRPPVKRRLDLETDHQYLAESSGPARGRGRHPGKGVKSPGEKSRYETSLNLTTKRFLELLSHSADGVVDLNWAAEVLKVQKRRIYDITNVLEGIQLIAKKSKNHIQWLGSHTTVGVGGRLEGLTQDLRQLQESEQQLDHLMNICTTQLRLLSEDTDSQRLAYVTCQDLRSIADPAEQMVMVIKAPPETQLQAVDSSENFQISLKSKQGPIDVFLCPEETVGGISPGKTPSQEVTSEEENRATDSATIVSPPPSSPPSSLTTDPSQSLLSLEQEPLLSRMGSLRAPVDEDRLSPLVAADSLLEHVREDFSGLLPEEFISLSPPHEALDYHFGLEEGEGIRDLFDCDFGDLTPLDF
Sequence of Aryl hydrocarbon receptor (Homo sapiens) (P35869 whole entry, looked up): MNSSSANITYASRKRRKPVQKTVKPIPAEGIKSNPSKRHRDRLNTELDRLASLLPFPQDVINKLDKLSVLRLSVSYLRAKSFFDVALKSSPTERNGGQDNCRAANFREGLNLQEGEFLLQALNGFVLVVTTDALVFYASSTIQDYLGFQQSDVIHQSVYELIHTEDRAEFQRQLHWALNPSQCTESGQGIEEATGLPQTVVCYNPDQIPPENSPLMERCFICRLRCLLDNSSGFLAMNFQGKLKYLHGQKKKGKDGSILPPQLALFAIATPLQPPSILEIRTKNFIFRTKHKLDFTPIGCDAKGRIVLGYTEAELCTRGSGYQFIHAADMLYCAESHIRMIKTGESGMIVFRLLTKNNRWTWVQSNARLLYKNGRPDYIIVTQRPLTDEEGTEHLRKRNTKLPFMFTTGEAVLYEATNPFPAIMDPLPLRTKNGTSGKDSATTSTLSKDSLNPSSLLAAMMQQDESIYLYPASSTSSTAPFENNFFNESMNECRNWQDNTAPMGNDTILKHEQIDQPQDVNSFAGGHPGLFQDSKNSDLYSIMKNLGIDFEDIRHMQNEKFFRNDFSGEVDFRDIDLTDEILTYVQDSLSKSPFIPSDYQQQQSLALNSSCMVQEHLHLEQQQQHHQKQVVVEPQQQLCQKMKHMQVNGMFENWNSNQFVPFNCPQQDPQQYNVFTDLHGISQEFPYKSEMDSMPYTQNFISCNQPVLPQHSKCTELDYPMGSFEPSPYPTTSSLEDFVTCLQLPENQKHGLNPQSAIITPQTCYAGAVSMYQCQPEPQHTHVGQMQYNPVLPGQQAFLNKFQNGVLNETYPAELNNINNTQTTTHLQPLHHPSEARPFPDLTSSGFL
Sequence of Hepatocyte nuclear factor 3-beta (Homo sapiens) (Q9Y261 whole entry, looked up): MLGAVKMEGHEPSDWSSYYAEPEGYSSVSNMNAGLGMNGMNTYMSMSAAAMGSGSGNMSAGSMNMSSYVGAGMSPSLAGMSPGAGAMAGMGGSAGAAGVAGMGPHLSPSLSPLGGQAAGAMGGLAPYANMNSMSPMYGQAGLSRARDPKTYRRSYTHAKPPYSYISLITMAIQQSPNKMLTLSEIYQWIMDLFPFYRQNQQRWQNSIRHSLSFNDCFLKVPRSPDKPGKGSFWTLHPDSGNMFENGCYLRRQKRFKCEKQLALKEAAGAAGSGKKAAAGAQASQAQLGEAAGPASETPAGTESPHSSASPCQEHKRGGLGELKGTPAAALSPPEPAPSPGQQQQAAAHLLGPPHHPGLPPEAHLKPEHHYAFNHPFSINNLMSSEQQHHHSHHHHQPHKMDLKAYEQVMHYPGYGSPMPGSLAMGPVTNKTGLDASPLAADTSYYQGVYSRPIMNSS
Sequence of CCAAT/enhancer-binding protein beta (Homo sapiens) (P17676 whole entry, looked up): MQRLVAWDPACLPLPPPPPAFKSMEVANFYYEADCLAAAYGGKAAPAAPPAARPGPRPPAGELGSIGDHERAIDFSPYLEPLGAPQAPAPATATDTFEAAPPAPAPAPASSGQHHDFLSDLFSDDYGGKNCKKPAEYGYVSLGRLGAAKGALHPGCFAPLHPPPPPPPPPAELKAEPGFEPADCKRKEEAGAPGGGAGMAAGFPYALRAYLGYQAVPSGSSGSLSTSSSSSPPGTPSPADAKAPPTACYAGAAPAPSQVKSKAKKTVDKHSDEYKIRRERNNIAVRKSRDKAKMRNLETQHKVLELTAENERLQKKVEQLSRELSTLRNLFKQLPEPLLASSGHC
Sequence of Retinoic acid receptor alpha (Homo sapiens) (P10276 whole entry, looked up): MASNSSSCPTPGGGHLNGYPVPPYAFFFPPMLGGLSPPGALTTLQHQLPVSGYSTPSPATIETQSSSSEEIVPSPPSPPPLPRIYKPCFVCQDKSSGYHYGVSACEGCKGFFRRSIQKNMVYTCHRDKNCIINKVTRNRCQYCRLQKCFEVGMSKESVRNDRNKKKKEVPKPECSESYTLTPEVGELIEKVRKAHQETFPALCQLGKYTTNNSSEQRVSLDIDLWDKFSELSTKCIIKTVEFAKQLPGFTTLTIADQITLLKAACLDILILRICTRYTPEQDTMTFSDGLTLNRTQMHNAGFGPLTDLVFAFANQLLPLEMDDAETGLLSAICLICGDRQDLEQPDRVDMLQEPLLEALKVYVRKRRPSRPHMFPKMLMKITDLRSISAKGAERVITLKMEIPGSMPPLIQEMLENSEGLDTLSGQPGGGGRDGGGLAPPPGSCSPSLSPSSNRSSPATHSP

CCCCCC=CCC(=O)OC
not listed: [20]
inactive: all other assays above

CCO[Si](CCCS)(OCC)OCC
not listed: [11] | [20]
inactive: all other assays above

CCC(O)CO (stereo unspecified)
not listed: [9] | [18] | [19]
inactive: all other assays above

C=CC[N+](C)(C)CC=C
not listed: [14] | [18] | [20]
inactive: all other assays above
